In PubChem BioAssay AID652048 (National Center for Advancing Translational Sciences (NCATS), 2013):
Out of some 410,000 compounds screened, about 2,400 (0.59%) were called active. Many of the other results were omitted from the sample, so actives are more common in it than they were. Values without a mark were called inactive. No stated cut-off is given here; in the data, active means max activation above about 30%; inactive means the rest. *1 amine or outer side, *2 acyl side, *3 side chain or, on linkers, in order; H or OH if unused. Where a SMILES comes first, the peptide text is derived from it. Bridges are numbered along the chain shown (N, C = ends). [ ]: non-standard residue; d: D form. The star is where a group is joined. X2 = NC1=N[C@@H]([C@H](N[*:1])C(=O)[*:2])C[C@H](O)N1; ΔAla(Z-3-ureido) = NC(=O)N/C=C(\N)C(=O)O; β3hOrn = NCCC[C@H](N)CC(=O)*; Dap = NC[C@H](N)C(=O)O

Each compound was assayed against D(3) dopamine receptor (Homo sapiens) (UniProt P35462) (assay: qHTS of D3 Dopamine Receptor Agonist: qHTS). Conditions: D3R DiscoveRx beta-arrestin cells, luminescence, 90 min; hits give high values.
Sequence of D(3) dopamine receptor (Homo sapiens) (P35462 whole entry, looked up): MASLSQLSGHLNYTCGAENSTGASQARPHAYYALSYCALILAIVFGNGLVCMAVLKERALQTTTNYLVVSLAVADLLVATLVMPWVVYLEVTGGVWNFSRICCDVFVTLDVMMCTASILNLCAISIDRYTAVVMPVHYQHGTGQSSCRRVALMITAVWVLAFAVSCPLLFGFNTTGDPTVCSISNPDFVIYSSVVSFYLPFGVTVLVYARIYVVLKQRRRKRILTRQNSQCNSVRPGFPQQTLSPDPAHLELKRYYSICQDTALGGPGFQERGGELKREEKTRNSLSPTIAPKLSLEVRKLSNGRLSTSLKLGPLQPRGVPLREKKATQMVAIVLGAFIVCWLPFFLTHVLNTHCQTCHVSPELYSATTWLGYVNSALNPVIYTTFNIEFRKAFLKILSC
In short: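 Agonist mode: compounds and dopamine controls were applied to plated cells for 90 min at 37 degrees C after an overnight attachment at 1500 cells/well. Luminescent read-out followed 30 - 60 minutes at room temperature with DiscoveRx detection reagent.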
Further: 0% is about no effect.

Compound	max activation
CC(C)CCNC(=O)c1[nH]c(C(F)(F)F)nc1-c1ccccc1	83.5% (active)
COC(=O)C1[C@H]2SC(C)(C)C(C(=O)OC)N2C(=O)N1Cc1nc2ccccc2s1 (stereo not given in full)	37.5% (active)
Cc1cccc(C(=O)OC(C)C(=O)NC2CCCc3ccccc32)c1O (stereo not given)	-10.5%
O=C1CCC(=O)N(O)CCCCCNC(=O)CCC(=O)N(O)CCCCCNC(=O)CCC(=O)N(O)CCCCCN1	65.3% (active)
Cc1ccc(C)c(N2CCN(Cc3nnc(-c4ccccc4)o3)CC2)c1	-22.5%
CC(=O)c1ccc(NC(=O)CCc2nc(-c3ccc(C)cc3)no2)cc1	2.51%
CC(C)(C)OC(=O)N1CCC(c2c(C(=O)NCc3ccccn3)cnn2-c2ccc(F)cc2)CC1	-0.963%
COC(=O)c1ccc(OC(=O)c2nn(C)cc2Cl)c(OC)c1	1.35%
CCc1cc2c(N3CCN(c4nnc(CC)s4)CC3)ncnc2s1	13.8%
Cc1ccc(C(=O)Nc2cc3c(cc2N2CCCC2)n(C)c(=O)c(=O)n3C)cc1	-5.76%
COC(=O)c1c(-c2ccsc2)oc2ccc(-c3cc(OC)c(OC)c(OC)c3)cc12	45.2% (active)
Cc1cc(/C=C2/SC(=O)N(CC(=O)N3CCCC3)C2=O)ccc1N1CCOCC1	-0.0029%
Cc1cccc(N2CCN(C(=O)CCSCc3ccccc3F)CC2)c1C	-6.07%
CCCCCCCCCCCCCCCCO	11.6%
COc1ccc(CCNC(=O)COc2cc(C)cc3oc(=O)c(C)c(C)c23)cc1OC	42.4% (active)
Cc1c(OC(C)C(=O)N[C@@H](Cc2ccccc2)C(=O)O)ccc2c3c(c(=O)oc12)CCCC3 (stereo not given in full)	37.1% (active)
O=C(COC(=O)c1cc(=O)[nH]c2ccccc12)Nc1nc(-c2cccc(Br)c2)cs1	38.6% (active)
C/C=C/C1=C(C(=O)O)N2C(=O)[C@@H](NC(=O)[C@H](N)c3ccc(O)cc3)[C@H]2SC1	-0.123%
Oc1ccccc1-c1nc2ccc(Cl)cn2c1Nc1ccc2c(c1)OCCO2	-2.82%
COc1ccccc1N1CCN(c2ncnc3onc(-c4cccc(Cl)c4)c23)CC1	7.08%
Oc1c(C(c2ccccc2Cl)N2CCOCC2)sc2nc(-c3ccco3)nn12 (stereo not given)	-18%
CC(=O)O[C@H]1CC[C@@]2(C)C(=CC[C@@H]3[C@@H]2CC[C@]2(C)C(c4cccnc4)=CC[C@@H]32)C1	6.91%
COc1ccc(N2CCN(S(=O)(=O)c3ccc(-c4coc(C)n4)cc3)CC2)cc1	1.53%
CCCC(=O)N1CCN(c2nc3c(OC)ccc(C)c3s2)CC1	3.21%
Cc1ccc(C(=O)COC(=O)c2cccc(N3C(=O)c4c(C)nc5ccccc5c4C3=O)c2)cc1C	40.4% (active)
COc1ccccc1NC(=O)c1oc2ccccc2c1NC(=O)C(C)C	2.74%
Cc1ccc(C(=O)OCC(=O)NC2CCCCCCC2)cc1C	1.29%
CCc1ccc(OCC(O)CN2CCN(CCO)CC2)cc1 (stereo not given)	-6.12%

Compound	max activation
CC(C(=O)O)c1ccc(C2CCCCC2)c2ccccc12 (stereo not given)	4%
COc1ccc(C(=O)Nc2cccc(C(=O)OCc3cc(=O)n4c5c(sc4n3)CCCC5)c2)cc1	-9.48%
CN[C@@H]1[C@H](O[C@H]2[C@H](O[C@H]3[C@H](O)[C@@H](O)[C@H](N=C(N)N)[C@@H](O)[C@@H]3N=C(N)N)O[C@@H](C)[C@]2(O)CO)O[C@@H](CO)[C@H](O)[C@H]1O	4.88%
O=C(NC1CCCCC1)c1ccc2c(c1)N(Cc1ccc(Cl)cc1)C(=O)c1ccccc1S2=O (stereo not given)	3.22%
Fc1ccc2[nH]c3c(N4CCN(Cc5ccc6c(c5)OCO6)CC4)ncnc3c2c1	9.79%
C/C(=N\NC(=O)CNc1cccc2ccccc12)c1ccc(Br)s1	30.4% (active)
CCCS(=O)(=O)c1ncc(Cl)c(C(=O)Nc2scc(-c3ccccc3)c2C(=O)OCC)n1	-8.93%
COc1ccc(OC)c(-c2csc(-c3c(N)c(C(=O)c4ccccc4)n4ccccc34)n2)c1	-12%
CCOc1ccc(NS(=O)(=O)c2ccc(N)cc2)nn1	-7.97%
CSCCC(NS(=O)(=O)c1ccc(C)cc1)C(=O)N1CCCC1 (stereo not given)	-0.577%
COc1cc2ccccc2cc1C(=O)Nc1cccc(-c2nc3ccccc3o2)c1	9.76%
COC(=O)c1cc(NC(=O)CCc2c(C)nc3c4c(C)cc(C)nc4nn3c2C)cc(C(=O)OC)c1	-21.8%
COc1cc(OC)cc(C(=O)NCC(=O)OCc2csc(-c3ccccc3)n2)c1	-7.01%
Cc1ccccc1CSc1nc2c([nH]c3ccccc32)c(=O)n1C	-3.75%
CC1(C)S[C@@H]2[C@H](N=CN3CCCCCC3)C(=O)N2[C@H]1C(=O)O	-22.5%
CCOC(=O)c1sc(NC(=O)/C=C/c2ccc(C(C)C)cc2)c(C(=O)OCC)c1C	-9.68%
CCc1ccc(-n2nnc(-c3nc(-c4ccccc4)no3)c2C)cc1	6.45%
CCOC(=O)c1cnc(SCC(=O)Nc2cccc(OC)c2)nc1N	6.65%
NCCC[C@H](N)CC(=O)N[C@H]1CNC(=O)[C@H]([C@H]2C[C@H](O)NC(N)=N2)NC(=O)/C(=C/NC(N)=O)NC(=O)[C@H](CO)NC(=O)[C@H](CO)NC1=O (β3hOrn-[Dap]SS[ΔAla(Z-3-ureido)][X2]; lactam 1-C)	4.66%
COc1cc2c(-c3ccc4c(c3)OCO4)c(-c3ccsc3)oc(=O)c2cc1OC	30.4% (active)
CSc1nc(-c2ccco2)nn1C(=O)c1ccccc1Cl	32.7% (active)
COc1ccc(-c2cc(-c3nc(-c4cc(OC)c(OC)c(OC)c4)no3)[nH]n2)c(OC)c1	5.61%
COc1cccc(CNC(=O)CN2C(=O)CCc3cc(S(=O)(=O)N4CCOCC4)ccc32)c1	7.79%
COc1cc(SC#N)ccc1N=Cc1c(C)[nH]n(-c2ccc(C)cc2)c1=O	37.3% (active)
C[C@H](NC(=O)c1nc[nH]c1C(=O)NCC(=O)OC(C)(C)C)c1ccccc1	-13.3%
Cc1cc(C)c(-c2n[nH]c3c2C(c2ccccc2F)N(CCO)C3=O)c(O)c1 (stereo not given)	-0.594%
COc1cccc(C(=O)N(Cc2cccc(Cl)c2)Cc2ccco2)c1	-11.4%
